Results reported in PubChem BioAssay AID624291 (National Center for Advancing Translational Sciences (NCATS), 2012).
The whole screen tested about 350,000 compounds, of which about 220 (0.063%) were called active. Inconclusive results (about 4%) are left out. This is one part of a sample in which actives are shown more often than they occur. The call rests on the fitted dose curve; in most records, active means well fitted activation curve with a large enough effect; inconclusive means small, poorly fitted or top-dose-only effect; inactive means no such curve, though single readings can be large or run the other way.

experiment: qHTS for Activators of Integrin-Mediated Alleviation for Muscular Dystrophy; conditions: alpha7betagal myoblasts, beta-gal FDG fluorescence, 48 h; series mostly up to 38.3 µM; activation: at the top concentration; further: nearly all actives have a fitted effect of over 60% in size;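 on activation: 100% = response of the positive control SU9516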
Description: Integrins are a diverse family of transmembrane cell surface receptors that mediate interactions between cells and the extracellular matrix. These heterodimeric proteins are composed of alpha and beta subunits and the a7b1 interacts with laminin in the extracellular matrix and actin of the cell cytoskeleton. Both chains contribute to ligand binding, but the alpha chain mediates the specificity of the interaction. The alpha7beta1 integrin is a major laminin receptor in skeletal, cardiac and vascular smooth muscle. Mutations in the alpha7 integrin gene are responsible for muscular dystrophy in both humans and mice. The alpha7beta1 integrin is also a major modifier of muscle disease progression in various muscle diseases including Duchenne muscular dystrophy, Fukuyama muscular dystrophy and merosin deficient congenital muscular dystrophy type 1A. […] Transcriptional regulation of the alpha7 integrin gene is poorly understood and probably involves multiple transcription factors. The goal of identifying small molecules that enhance alpha7 integrin expression is two-fold: firstly, such molecules would help us gain insight into the complex transcriptional control of alpha7 integrin. It is known that alpha7 integrin expression is tightly controlled during various stages of development, disease and in response to external stimuli. The second goal of the project is to translate the above finding into a therapeutic strategy for muscular dystrophy. […] Thus this project aims to discover small molecule probes that would not only help in gaining a better understanding of the complex regulatory mechanism of alpha7 integrin expression, but also lead to development of pharmacological agents to fight muscular dystrophy. NIH Chemical Genomics Center [NCGC] NIH Molecular Libraries Probe Centers Network [MLPCN] MLPCN Grant: NS058429 Assay Submitter (PI): Dean Burkin, University of Nevada School of Medicine
A total of 250 alpha7betagal+/- myoblasts at passage 13 were dispensed using a mulitdrop from Thermo into black low base tissue culture treated microclear aurora plates in 6 ul media containing DMEM without phenol, 5% FBS, 1x GluMax and 1x Penicillin/Streptomycin. The plates were incubated 16-24 hr at 37C, 5% CO2, 95% humidity covered with low evaporation stainless steel lids from Kalypsys. Compounds were then dispensed using a Kalypsys pintool to deliver 23 nl/well compounds in DMSO (diluted into 6 uL resulting in a 1:260 dilution of compound). The control compound used was the cdk2 inhibitor SU9516 from Tocirs (found in the initial LOPAC screen). The plates were incubated for 48 hours at 37C, 5% CO2, 95% humidity using the same stainless steel lids. After incubation with compound, 5 ul of the media was aspirated using the Kalypsys washer/dispenser and 3 ul of the Mammalian Protein Extraction Reagent (MPER) lysis buffer (Thermo Fisher) was added. The plates were spun at 2000 rpms to remove bubbles and an initial capture was acquired on the Viewlux (Perkin Elmer) with exciation at 480 nm and emission at 540 nm for 25 seconds to omit any auto fluorescent compounds. The plates were then incubated for 10 minutes at room temperature. […] The plates were again read on the Viewlux with exciation at 480 nm and emission at 540 nm for 25 seconds.
Potency means the concentration at half of the fitted maximal effect.

SMILES | Potency | activation
O=c1[nH]c(=S)[nH]c(O)c1/C=C1\C=Nc2ccccc21 |  | -56.5% (inactive)
Cc1ccc(Oc2cnn(-c3ccccc3)c(=O)c2Br)cc1 |  | -47.1% (inactive)
CCOC(=O)c1cccc(C2=C(CNC(=O)c3ccncc3)[C@H]3CC[C@@H](C2)N3Cc2ccccc2)c1 |  | -46% (inactive)
O=Cc1cn(Cc2ccc(F)cc2Cl)c2ccccc12 | 15.8 µM (active) | 
CC(=O)c1ccc(S(=O)(=O)N2CCN(c3nc4c(C)c(C)ccc4cc3C#N)CC2)cc1 |  | -42% (inactive)
